Compound activity: PubChem, The Scripps Research Institute Molecular Screening Center
hgDAF12 agonist = hgDAF-12 agonism, primary luciferase screen | HEK293 GAL4-hgDAF12 UAS-luciferase reporter, agonist luminescence; normalized to butyrate control | activation, % at 6.8 µM | 370,000 compounds, 1.8% hits;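 active = activation above a cutoff set at the mean of all screened compounds plus 3 SD, cut at about 10% in these data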;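 note: 0% = DMSO wells and 100% = sodium butyrate wells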
ssDAF12 agonist = activators of S. stercoralis DAF-12 nuclear receptor. HEK293 ssDAF-12/GRIP1 lit1-tk-luc reporter, luminescence; % of 3 µM dafachronic acid response. activation, % at 6.8 µM. 370,000 compounds, 1% hits. AID 652126;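 active = activation above the mean over all tested compounds plus 3 SD, cut at about 0.9% in these data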;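 note: 0% = DMSO-only wells and 100% = 3 µM delta7-dafachronic acid wells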
DAX1 inh-1 = inhibitors of DAX1 repression of SF-1 activated StAR promoter. HEK293T StAR-luciferase reporter, SF-1/DAX-1 repression relief. inhibition, % at 6.8 µM. 370,000 compounds, 1.1% hits;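 active = inhibition above the mean over all tested compounds plus 3 SD, cut at about 3.6% in these data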;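 note: 0% = DAX-1 cells with DMSO and 100% = cells lacking DAX-1 with DMSO; higher inhibition means more luminescence from relief of DAX-1 repression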
DAX1 inh-2 = inhibitors of human orphan nuclear receptor DAX1 (NR0B1); HEK293 Gal4-DAX1 luciferase reporter, luminescence; inhibition, % at 6.75 µM; 340,000 compounds, 0.99% hits; AID 504766;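 active = inhibition above the mean over all tested compounds plus 3 SD, cut at about 4.2% in these data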;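 note: 0% = DAX1-transfected cells with DMSO and 100% = empty-vector control cells with DMSO; inhibition shows as a rise in luminescence from relieved DAX1 repression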
Target sequence (P51843 207-470 limits assumed): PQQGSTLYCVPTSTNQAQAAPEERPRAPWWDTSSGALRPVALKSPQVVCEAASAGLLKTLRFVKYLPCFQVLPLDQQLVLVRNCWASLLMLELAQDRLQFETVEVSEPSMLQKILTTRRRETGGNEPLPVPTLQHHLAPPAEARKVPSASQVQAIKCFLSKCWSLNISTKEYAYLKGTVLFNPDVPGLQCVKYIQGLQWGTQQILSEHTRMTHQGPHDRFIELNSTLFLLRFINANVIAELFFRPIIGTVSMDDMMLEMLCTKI
hcDAF12 agonist = H. contortus DAF-12 activation, primary screen. HEK293 hcDAF-12 lit1-tk-luc reporter, luminescence; 0% DMSO, 100% Δ7-dafachronic acid. activation, % at 6.8 µM. 370,000 compounds, 1.4% hits. AID 652067;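 active = activation above the mean of all tested compounds plus 3 SD, cut at about 5.5% in these data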;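 note: 100% = response to 3 µM Δ7-dafachronic acid high control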
* marks the source's active call; other numbers are inactive results; · = not tested or not shown. In the library only some 4.1% were active in any assay of this set; here they are far more common.

SMILES	hgDAF12 agonist	ssDAF12 agonist	DAX1 inh-1	DAX1 inh-2	hcDAF12 agonist
CCCC1NC(=O)c2cc3ccccc3cc2-n2c1nc1cc(Cl)ccc1c2=O (centres undefined)	0	1.4*	1	1	1
CCOC(=O)Cc1c(-c2cccc(Br)c2)nc2c3ccccc3ccn12	4	1.4*	-2	·	6.1*
CCCC1CCC2(CC1)CCC2OC(=S)NCc1ccc(Cl)cc1 (centres undefined)	0	-2	·	·	2
Cc1cc(C)nc(/N=C(\N)N2CCCCCC2)n1	3	-2	0	0	-1
Cc1ccc(N/C=C/c2onc(C)c2[N+](=O)[O-])cc1	10	-1	2	5.6*	4
COc1ccc(C2=NN(CN3C(=O)C(=O)c4ccccc43)C(c3ccc(OC)cc3)C2)cc1 (centres undefined)	11*	-1	0	0	1
O=C(NCc1ccccc1Cl)C1CCC(CNS(=O)(=O)c2cccc3cccnc23)CC1 (centres undefined)	-1	-1	-2	·	-1
O=C1C=C(O)c2c(O)cc(O)c(O)c2C1=O	-2	-2	0	5.2*	0
COc1ccc(C(=O)CC(=O)c2ccc(OC)cc2)cc1	1	-1	0	2	-1
Cc1ccc2cc3cc(C(=O)N4CC(C)CC(C)C4)oc3nc2c1 (centres undefined)	2	-1	0	0	-2
CCN(CC)CCNC(=O)c1ccc(NC(=O)c2cccc(S(=O)(=O)N3CCc4ccccc43)c2)cc1	1	-2	3.9*	0	-1
Cc1ncoc1C(=O)N1CCc2c([nH]c3ccccc23)C1C(C)(C)C (centres undefined)	0	1.0*	3	1	5.6*
OC1c2cc(Cl)ccc2-c2c(Cl)cc(Cl)cc21 (centres undefined)	2	0	-2	5.4*	4
CC1CCCCC1NC(=O)c1cc2ccccc2o1 (centres undefined)	11*	-1	0	0	2
Cn1c(NC(=O)/C=C\c2ccccc2)cc(=O)n(C)c1=O	9	1.1*	1	4.6*	5
C#CCOCCOCCOCCNc1nc(N2CCOCC2)nc(N2CCN(C(=O)[C@H](CCC(=O)O)n3cc(C(N)CC(C)C)nn3)CC2)n1 (some centres undefined)	7	0	·	·	2
C[C@@H]1C=CCCO[C@]12C(=O)N(Cc1ccccc1C(F)(F)F)c1ccccc12	-4	-2	0	·	-3
CCOc1cc(C(=O)Nc2cccnc2)cc(OCC)c1OCC	1	1.2*	-1	1	4
COc1ccc(NC(=S)NCCc2ccc(S(N)(=O)=O)cc2)c(OC)c1	7	-1	0	0	0
Cc1nc2ccc(Br)cn2c1C(=O)N/N=C\c1ccc(C(C)C)cc1	1	-1	0	2	-1
Cc1ccc(S(=O)(=O)NC[C@@H]2C[C@H](c3ccccc3)ON2S(=O)(=O)c2ccc(C)cc2)cc1	0	-1	·	·	-1
O=C(CCc1nc2ccccc2c(=O)[nH]1)NCc1ccccn1	3	-1	0	1	-1
CCOC(=O)c1c(NC(=O)COC(=O)c2cc(OC)c(OC)cc2[N+](=O)[O-])sc(C)c1C	-1	1.4*	0	2	3
COc1ccc(Cl)cc1C(=O)O/N=C(\N)c1ccc(Cl)cc1	1	-1	1	3	6.0*
COc1ccc2c(C)cc(SCC(=O)NC3CCCC3)nc2c1	-1	-1	-2	0	0
SMILES	hgDAF12 agonist	ssDAF12 agonist	DAX1 inh-1	DAX1 inh-2	hcDAF12 agonist
CC(C)c1[nH]nc2c1C(c1ccc(F)cc1)N(Cc1ccccc1)C2=O (centres undefined)	0	-1	0	·	-1
CCc1ccc(Nc2ncnc3nc[nH]c23)cc1	12*	0	3	5.3*	4
O=C(NCC1CCCO1)c1cc2ccccc2nc1Cl (centres undefined)	0	0	1	4.3*	0
COP(=O)(O)CCOCCC(CC(C)C)NC(=O)OCc1ccccc1 (centres undefined)	1	0	-1	·	-1
CC(OP(=O)(O)C(NC(=O)[C@H](Cc1ccc(O)cc1)NC(=O)OC(C)(C)C)C(C)C)C(=O)O (some centres undefined)	0	-2	·	·	0
COc1cc(C=Nn2c(-c3cc(-c4ccccc4)n[nH]3)n[nH]c2=S)ccc1OC(C)=O	4	-2	-1	·	-2
N#CCOc1nc(N2CCOCC2)nc(N2CCOCC2)n1	2	-1	0	6.0*	-2
Brc1ccc(-c2nc(-c3cccnc3)no2)o1	9	-1	0	2	3
C/C(=N\Nc1nc2ccccc2[nH]1)c1ccc2c(c1)OCO2	2	-2	1	0	-1
CCOc1ccc(N(CC(=O)NCCSCc2ccccc2Cl)S(C)(=O)=O)cc1	1	-2	0	-2	-2
Cc1cccc(-c2nsc(SCC(=O)N3CCCC3)n2)c1	13*	0	3	2	2
CCc1ccc(C(=O)NNC(=O)CCc2nc3ccccc3c(=O)[nH]2)cc1	1	0	3.6*	1	-1
C=CCN1CC(COc2ccc(OC)cc2)OCCS1(=O)=O (centres undefined)	-1	-1	2	·	0
COc1ccc(OCC(=O)N/N=C2\CCc3ccccc32)cc1	-2	0	0	1	-1
CCCCNC(=O)c1ccc(NC(=O)C2CCCO2)cc1 (centres undefined)	2	0	0	0	-1
Nn1c(SCc2ccccc2)nc2ccccc21	12*	0	1	1	2
COC(=O)[C@]12C[C@H](CC(=O)N3CCCCC3)C(=O)N(CCc3ccc(OC)c(OC)c3)C1=C[C@H](C(C)(C)C)O[C@@H]2C	-1	-1	-1	·	4
COc1cccc(CNC(=O)[C@H]2CCCN2C(=O)[C@H]2CCCN2C(=O)c2ccccc2C(F)(F)F)c1	-1	-2	0	·	0
COC(=O)[C@H](C(C)C)N(CCCc1cn(CC2CCCCC2)nn1)S(=O)(=O)c1ccccc1Br	-2	-2	-1	·	-2
Cc1cc(OCCN2CCCC2)ccc1[N+](=O)[O-]	1	1.1*	0	-1	-1
C[C@@H]1CCCCO[C@H](CN(C)C(=O)C2CCCCC2)[C@@H](C)CN([C@H](C)CO)C(=O)c2cc(NS(=O)(=O)c3cccs3)ccc2O1	0	-1	-1	·	-2
O=[N+]([O-])c1ccc(OCCCN2CCC(C(O)(c3ccccc3)c3ccccc3)CC2)c(Cl)c1	-1	-2	1	·	-2
Cc1cc(C(=O)O)c(C)o1	-1	-1	-1	·	0
CCSc1nnc(NC(=O)CC(C)C)s1	2	-2	1	6.4*	1
COc1ccc2c(c1)c1nnc(SCC(=O)NC3CC3)nc1n2C	0	1.7*	0	1	4
CC1(C)CNC(=O)c2sc(N3CCCCC3)nc2C1	1	0	0	5.6*	0
Cc1nc(CSc2nnc(C)s2)cs1	3	-1	1	4.7*	-1
